Screens deposited in PubChem BioAssay by Broad Institute.
A selection: hits, their analogues and other compounds. The true share with any hit is near 1.8%.
ERp5 block = blocks human ERp5 reductase activity on insulin; ERp5 insulin aggregation, absorbance 650 nm, 90 min; 350,000 compounds, 0.05% hits; inhibition, % at 9.99 µM; AID 651711;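 active = mean replicate inhibition above about 25%, with every replicate also reaching it, limit read from the data, passing the limit was not always enough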
PDI turbidity = inhibitors of human protein disulfide isomerase; 350,000 compounds, 0.052% hits; AID 588391; PDI insulin aggregation turbidity, A650, 90 min; inhibition, % at 10 µM;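 active = mean inhibition across replicates of 30% or more, whatever share of single replicates reach that level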
Target sequence (P07237 whole entry, looked up): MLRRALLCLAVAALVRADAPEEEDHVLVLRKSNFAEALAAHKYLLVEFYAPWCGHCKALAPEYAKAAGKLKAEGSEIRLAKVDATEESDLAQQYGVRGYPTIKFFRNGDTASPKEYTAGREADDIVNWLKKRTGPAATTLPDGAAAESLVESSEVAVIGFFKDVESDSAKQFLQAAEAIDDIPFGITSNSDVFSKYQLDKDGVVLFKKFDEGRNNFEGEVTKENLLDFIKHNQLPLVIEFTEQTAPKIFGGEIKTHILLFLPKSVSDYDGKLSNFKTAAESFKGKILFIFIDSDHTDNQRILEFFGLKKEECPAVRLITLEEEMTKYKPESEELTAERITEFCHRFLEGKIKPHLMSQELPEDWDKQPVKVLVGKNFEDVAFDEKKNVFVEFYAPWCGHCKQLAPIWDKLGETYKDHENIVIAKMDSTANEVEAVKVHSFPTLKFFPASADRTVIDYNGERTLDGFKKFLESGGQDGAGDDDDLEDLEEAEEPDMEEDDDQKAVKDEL
AF4-AF9 inh = inhibitors of human MLL-AF4/AF9 interaction; AlphaScreen, biotin-AF4 peptide binding to FLAG-AF9; inhibition, % at 10 µM; 350,000 compounds, 0.47% hits; AID 651704;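 active = every replicate reaching a set inhibition limit, whatever the replicate mean, cut at about 25% in these data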;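 note: 0% = plate neutral control median and 100% = total signal loss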
ERAP1 inh = inhibitors of human ERAP1 aminopeptidase; recombinant ERAP1, Leu-AMC fluorescence, 60 min; inhibition, % at 10.7 µM; 340,000 compounds, 0.15% hits; AID 652197;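 active = mean replicate inhibition of at least 30%, or all replicates individually reaching that 30% level; inactive = mean below 30% and not every replicate reaching it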;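 note: 0% = neutral control wells and 100% = L-leucinethiol positive control wells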
DENV2 CPE rescue = protects cells from dengue virus 2 cytopathic effect; DENV2-infected cells, cytopathic effect rescue, plate reader; CPE inhibition, % at 9.99 µM; 350,000 compounds, 1.7% hits; AID 651640; in the data active = CPE inhibition above about 20%, passing the limit was not always enough; tested in BHK-21 cells;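 note: 0% = median of neutral control wells and 100% = median of positive control wells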
* hit, by the source's call; nt = no result shown; ! = not active in a repeat.

SMILES	ERp5 block	PDI turbidity	AF4-AF9 inh	ERAP1 inh	DENV2 CPE rescue
COc1ccc(S(=O)(=O)Nc2ccc3c(c2)C(=O)N([C@@H](C)CO)C[C@@H](C)[C@@H](CN(C)S(=O)(=O)c2ccccc2)OCCCC[C@H](C)O3)cc1	2	nt	-1	-2	21*
OC(COC(c1ccc(Cl)cc1)c1ccc(Cl)cc1)CN1CCN(c2ccccn2)CC1 (stereo unspecified)	9	-9	6	3	45*
CC(=O)Nc1ccc(NC(=O)CSc2nnc(NC(=O)c3ccccc3F)s2)cc1	2	-3	0	-35	30*
COc1ccc(S(=O)(=O)Nc2ccc3c(c2)C(=O)N([C@H](C)CO)C[C@H](C)[C@H](CN(C)Cc2ccncc2)OCCCC[C@H](C)O3)cc1	-5	nt	2	-2	48*
CCCNC(=O)N(C)C[C@H]1Oc2ncc(C#CC3CC3)cc2C(=O)N([C@H](C)CO)C[C@@H]1C	-5	nt	-1	-1	-10
COCCOC(=O)N1C(=O)[C@@]2(c3ccccc31)[C@H](C(=O)N1CCN(c3ncccn3)CC1)[C@H]1C(=O)O[C@H](c3ccccc3)[C@H](c3ccccc3)N1[C@@H]2c1ccccc1OCCO	5	nt	1	0	6
C[N+]1(CC(=O)OCCCC2CCCCC2)CCCC1	-3	1	-6	108*	8
COc1ccc2c3c(n(C)c2c1)[C@H](CO)N(C(=O)Cc1ccccn1)CC31CN(C)C1	3	nt	-1	1	4
COc1ccc(-c2ccc(CN3C(C(C)C)C(=O)N(Cc4cn(CCC5OCCO5)nn4)CCS3(=O)=O)cc2)cc1OC (stereo unspecified)	4	6	5	1	-2
COc1ccccc1/C=C/C=O	-12	nt	-3	0	25*
Cc1noc(C)c1NC(=O)N[C@@H]1CC[C@@H](CCNC(=O)C2CCCC2)O[C@@H]1CO	-3	nt	-5	1	-4
COc1ccc(NC(=O)CN(C)C(=O)CC2CCCC2)cc1	-3	-4	4	1	20*
Cc1noc(C)c1NC(=O)N(C)C[C@H]1Oc2c(NS(=O)(=O)c3ccc(F)cc3)cccc2C(=O)N([C@@H](C)CO)C[C@@H]1C	8	nt	-1	3	19
COc1ccc2c3c([nH]c2c1)[C@H](CO)N(Cc1ccccn1)CC31CCN(C(C)=O)CC1	-2	nt	-4	-2	7
C[C@@H]1CN([C@H](C)CO)C(=O)c2cc(NS(C)(=O)=O)ccc2O[C@H]1CN(C)Cc1ccc(C(=O)Nc2ccccc2N)cc1	-13	nt	-1	2	0
COc1ccc2c3c(n(C)c2c1)[C@H](CO)N(CC1CC1)CC31CN(C(=O)Nc2c(C)noc2C)C1	nt	nt	-5	nt	-3
CCCc1cc(=O)oc2c(C)c(OCC(=O)N3C[C@H]4C[C@@H](C3)c3cccc(=O)n3C4)ccc12	-2	nt	3	10	29*
CCOC(=O)C1CCN(C(=O)c2ccc(Cl)c(NC3=NC4CS(=O)(=O)CC4S3)c2)CC1 (stereo unspecified)	1	nt	25*	1	15
CC1(C(=O)NS(C)(=O)=O)CCN1C(=O)C/C=C/c1ccccc1 (stereo unspecified)	0	4	-6	2	61*
CCc1cc2c(=O)[nH]c(COC)nc2s1	-4	4	6	3	46*
C[C@H](CO)N1C[C@H](C)[C@H](CN(C)Cc2ccc3c(c2)OCO3)OCCCC[C@H](C)Oc2ccc(NC(=O)Nc3ccc4c(c3)OCO4)cc2C1=O	-2	nt	20	-3	-8
CO[C@H]1CN(C)C(=O)c2ccc(NC(=O)NC(C)C)cc2OC[C@@H](C)N(Cc2ccccn2)C[C@@H]1C	-2	nt	-2	1	-8
O=C(C1CCOCC1)N1C[C@@H]2[C@H](c3ccccc31)[C@H](CO)N2C(=O)c1ccccc1	-4	nt	0	2	89*
FC(F)(F)c1nc2ccccc2n1CCNc1nc(CN2CCCCC2)cs1	-4	-3	1	-3	30*
C[C@H](NC(=O)[C@@H]1[C@@H](CO)[C@@H]2Cn3c(cccc3=O)[C@@H]2N1CC1CCCCC1)c1ccccc1	5	nt	1	-3	2
SMILES	ERp5 block	PDI turbidity	AF4-AF9 inh	ERAP1 inh	DENV2 CPE rescue
COc1cccc(NC(=O)N(C)C[C@@H]2OCc3cn(nn3)CCCC(=O)N([C@H](C)CO)C[C@H]2C)c1	2	2	-1	-1	38*!
O=C(Nc1ccc2c(c1)OCCO2)C(c1ccnc2ccccc12)n1c(=O)c(-c2ccco2)nc2ccccc21 (stereo unspecified)	8	nt	6	-3	50*
COc1ccc2c3c(n(C)c2c1)[C@@H](CO)N(C(=O)C1CCCC1)CC31CCN(C(=O)Nc2cccc(F)c2)CC1	1	nt	1	0	-7
Cc1nc(C(=O)NC2CCOCC2)sc1C1(C)CC(c2ccccc2)=NO1 (stereo unspecified)	-4	-3	-4	-3	-14
CCCNC(=O)C(Cc1ccc(I)cc1)NC(=O)c1ccc(C#N)cc1 (stereo unspecified)	6	14	-7	-1	33*
CCCNC(=O)N1[C@H](CNC(C)=O)[C@@H](c2ccccc2)[C@@H]1CO	nt	nt	nt	nt	30*
Cc1ccc(S(=O)(=O)N(C)C[C@H]2Oc3cc(C#Cc4ccncc4)ccc3S(=O)(=O)N([C@@H](C)CO)C[C@H]2C)cc1	15	nt	1	0	64*
O=C(COc1ccccc1/C=C1\SC(=O)NC1=O)Nc1ccc(F)cc1	1	5	-5	15	nt
COc1ccc2c3c(n(C)c2c1)[C@@H](CO)N(C(=O)Nc1ccc(F)cc1)CC31CCN(C(=O)c2ccccc2F)CC1	6	nt	-9	2	40*
Cc1ccccc1-c1ccc([C@H]2[C@@H](CO)N3CCCCN(C(=O)NC4CCCC4)C[C@H]23)cc1	-4	nt	3	-1	-32
CCS(=O)(=O)N[C@@H]1C=C[C@H](CC(=O)NCc2ccccn2)O[C@@H]1CO	-10	nt	1	2	10
COc1ccc(NC(=O)Nc2ccc3c(c2)C(=O)N([C@@H](C)CO)C[C@@H](C)[C@H](CN(C)S(=O)(=O)c2ccc(Cl)cc2)OCCCC[C@@H](C)O3)cc1	3	nt	5	2	36*
COc1ccc(NC(=O)N(C)C[C@@H]2Oc3c(NS(=O)(=O)c4ccc(OC)cc4)cccc3C(=O)N([C@@H](C)CO)C[C@@H]2C)cc1	8	nt	1	2	7
CC(=O)c1ccc(N=Nc2ccc(C)cc2)cc1	-1	2	11	-9	-8
O=C(c1cccc(F)c1)N1CC2(C1)[C@H](c1ccccc1)[C@H](CO)N2C(=O)C1CCCCC1	7	nt	-2	-2	-9
COc1cc(C2C(C(C)=O)=C(O)C(=O)N2CCc2c[nH]c3ccccc23)ccc1O (stereo unspecified)	nt	41*	nt	nt	nt
CN(C)c1ccc(Nc2nc(N)c([N+](=O)[O-])c(N3CCOCC3)n2)cc1	11	6	30*	3	-2
C[C@@H]1CCCCO[C@H](CN(C)S(=O)(=O)c2cccs2)[C@H](C)CN([C@H](C)CO)C(=O)c2cc(NS(=O)(=O)c3ccccc3)ccc2O1	-3	nt	-7	-7	-4
O=C(c1ccc2c(c1)OCO2)N1CCC(Cc2ccccc2)CC1	-1	7	1	nt	25*
